# Test results: PubChem BioAssay (NCI)
# Compounds without any hit were thinned out: in the full panel of roughly 79,000, 15% have a hit. Values without a mark were called inactive. Calls of active or inactive are those of the source. Cut-off read from the data, not from the text of the source: active = growth inhibition above about 70%; inactive = the rest.
# Key:
# [1] = NCI Yeast Anticancer Drug Screen. Data for the rad50 strain (AID 155);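 note: 0% = growth of vehicle-only cultures of the same strain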; conditions: S. cerevisiae rad50 strain growth inhibition, stronger effect = higher value
# How it was run: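 DNA repair mutant yeast, compound exposure, growth read-out; inhibition is taken relative to vehicle.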
# [2] = NCI Yeast Anticancer Drug Screen. Data for the mec2-1 strain (AID 157); conditions: S. cerevisiae mec2-1 strain, stronger effect = higher value
# How it was run: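 Cells of the genetically defined mec2-1 yeast strain are incubated with test compound. Inhibition of growth is calculated against vehicle-treated controls.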
# [3] = NCI Yeast Anticancer Drug Screen. Data for the sgs1 mgt1 strain (AID 161);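 note: 0% = growth of cultures given vehicle only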; conditions: S. cerevisiae sgs1 mgt1 strain, stronger effect = higher value
# How it was run: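 Read-out: growth inhibition vs vehicle controls. Cells: mutant yeast strain deficient in DNA damage repair.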
# [4] = NCI Yeast Anticancer Drug Screen. Data for the cln2 rad14 strain (AID 165);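 note: 0% = growth equal to vehicle treated cultures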; conditions: S. cerevisiae cln2 rad14 strain, stronger effect = higher value
# How it was run: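 The screen exposed genetically defined yeast (cln2 rad14) to test compounds and scored growth inhibition relative to vehicle-treated controls.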
# [5] = NCI Yeast Anticancer Drug Screen. Data for the bub3 strain (AID 167); conditions: S. cerevisiae bub3 mutant strain, stronger effect = higher value
# How it was run: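 In this screen, a yeast mutant lacking normal mitotic checkpoint function is challenged with compound. Relative growth versus vehicle gives the inhibition value.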
# [6] = NCI Yeast Anticancer Drug Screen. Data for the mlh1 rad18 strain (AID 175); conditions: S. cerevisiae mlh1 rad18 strain growth inhibition, stronger effect = higher value
# How it was run: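 Compound-treated yeast growth, normalised to vehicle controls. Strain bears defined DNA repair mutations.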
# [7] = at 5.0 µM (retest, dose inferred, filed as 0.5)
# [8] = at 50.0 µM (retest, dose inferred, filed as 5.0)
Structure (SMILES),"growth inhibition [1, 7]","growth inhibition [1, 8]",growth inhibition ([1]; at 50.0 µM),"growth inhibition [2, 7]","growth inhibition [2, 8]",growth inhibition ([2]; at 50.0 µM),"growth inhibition [3, 7]","growth inhibition [3, 8]",growth inhibition ([3]; at 50.0 µM),"growth inhibition [4, 7]","growth inhibition [4, 8]",growth inhibition ([4]; at 50.0 µM),"growth inhibition [5, 7]","growth inhibition [5, 8]",growth inhibition ([5]; at 50.0 µM),"growth inhibition [6, 7]","growth inhibition [6, 8]",growth inhibition ([6]; at 50.0 µM)
CCOC(=O)C1=C(c2ccccc2)SC(c2ccccc2)N(C(C)C)C1=O (stereo not given),8%,67%,90.3% (active),13%,51%,88% (active),15%,81% (active),94.5% (active),12%,63%,83.6% (active),4%,68%,87.7% (active),9%,76% (active),88.1% (active)
COc1ccccc1/C=C1\NC(=S)N(/C=C2\C(=O)Oc3ccccc3C2=O)C1=O,8%,32%,73.2% (active),-7%,25%,29.9%,-6%,38%,73% (active),-9%,47%,64.7%,-27%,37%,79.1% (active),9%,50%,85.9% (active)
COc1ccc(C(=O)Nc2ccccc2[N+](=O)[O-])cc1,-6%,7%,-1.15%,-16%,-23%,8.3%,-13%,-11%,10.4%,-14%,5%,48.5%,-15%,13%,19.2%,-13%,0%,16.2%
COc1ccc(/C(Cl)=C(/c2ccc(O)cc2)c2ccc(OCCN(C)C)cc2)cc1,40%,40%,91.8% (active),32%,32%,87.7% (active),42%,42%,92.3% (active),34%,34%,89.3% (active),26%,26%,88.6% (active),27%,27%,88.8% (active)
O=C1C(N=Nc2ccccc2)=C(O)C2C3C=CC(C3)C12 (stereo not given),2%,98% (active),98.8% (active),0%,98% (active),98.5% (active),2%,95% (active),95% (active),1%,98% (active),99.3% (active),1%,98% (active),98.2% (active),17%,98% (active),98.8% (active)
Cc1[nH]nc(-c2cccnc2)c1N=NN1CCOCC1,-4%,70% (active),64%,7%,79% (active),97.5% (active),-5%,98% (active),96% (active),-2%,80% (active),58.5%,-3%,99% (active),5.35%,-3%,77% (active),98% (active)
COc1ccc2nc(N/N=C/c3ccccn3)cc(C)c2c1,10%,56%,98.7% (active),-3%,62%,98.1% (active),0%,57%,99.2% (active),3%,40%,96.5% (active),4%,58%,98.3% (active),19%,75% (active),99% (active)
CC(=O)Nc1nc(Cl)c2ncn(C3CC(OC(=O)c4ccc(C)cc4)C(COC(=O)c4ccc(C)cc4)O3)c2n1 (stereo not given),-3%,0%,53.1%,0%,6%,27.4%,57%,3%,60.1%,-2%,0%,63.4%,0%,-2%,33.2%,-20%,0%,48.6%
CC(=O)Nc1c(Cl)ccc2c1Cc1cc([N+](=O)[O-])ccc1-2,19%,92% (active),91% (active),2%,19%,45.8%,6%,-39%,49.5%,-3%,44%,47.9%,-7%,10%,10.7%,-9%,66%,90.8% (active)
CC(C)c1ccc(O)c(O)c(=O)c1,14%,89% (active),92.8% (active),9%,63%,94.7% (active),70% (active),44%,93.8% (active),18%,26%,91.7% (active),7%,79% (active),93.1% (active),41%,64%,92.7% (active)
